# Measured values published in PMC7862700, “An all-to-all approach to the identification of sequence-specific readers for epigenetic DNA modifications on cytosine”.
# Tests used:
# Test in all cases: DAPPL (digital affinity profiling via proximity ligation, sequencing); 10 mM Tris-HCl pH 7.5, 50 mM NaCl, 1 mM DTT, 4% glycerol, room temperature, 30 min; GST-TFs on glutathione beads, 16-mer random dsDNA library, 0.1% formaldehyde crosslink after washing; high values mean tight binding
# FLI1 = target: T1, FLI1 (Homo sapiens, UniProt Q01543 1-452); conditions: protein: recombinant; tags: N-terminal GST; dsDNA, one strand shown
# T1 sequence: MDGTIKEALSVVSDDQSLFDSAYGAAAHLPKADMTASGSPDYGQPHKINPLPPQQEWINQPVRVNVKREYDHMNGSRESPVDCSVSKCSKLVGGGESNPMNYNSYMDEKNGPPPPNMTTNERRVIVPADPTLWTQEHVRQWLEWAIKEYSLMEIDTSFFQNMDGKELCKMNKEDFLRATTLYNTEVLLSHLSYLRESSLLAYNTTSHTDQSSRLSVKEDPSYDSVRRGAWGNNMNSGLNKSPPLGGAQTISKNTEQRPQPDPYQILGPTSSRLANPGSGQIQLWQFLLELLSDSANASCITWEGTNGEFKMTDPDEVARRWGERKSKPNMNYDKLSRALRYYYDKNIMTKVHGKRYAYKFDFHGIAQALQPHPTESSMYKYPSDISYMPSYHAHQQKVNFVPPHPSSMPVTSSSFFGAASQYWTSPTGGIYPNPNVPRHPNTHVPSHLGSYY
# In short: (§1)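 Human transcription factors fused to GST were expressed in yeast, captured on glutathione beads, given DNA barcodes and pooled with a GST-only negative control. Pools were incubated with 200 nmole of a 16-mer random double-stranded DNA library in Tris/NaCl/DTT/glycerol buffer at room temperature for 30 min. They were then washed, crosslinked with 0.1% formaldehyde, proximity-ligated (BsaI/T4 ligase, 1 h, 37 °C), PCR-amplified and sequenced on an Illumina NextSeq500. Binding signal is each 6-mer's read frequency for a factor divided by its frequency for the GST control.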
# ELK1 = target: T2, ELK1 (Homo sapiens, UniProt P19419 1-428); conditions: protein: recombinant; tags: N-terminal GST; dsDNA, one strand shown
# T2 sequence: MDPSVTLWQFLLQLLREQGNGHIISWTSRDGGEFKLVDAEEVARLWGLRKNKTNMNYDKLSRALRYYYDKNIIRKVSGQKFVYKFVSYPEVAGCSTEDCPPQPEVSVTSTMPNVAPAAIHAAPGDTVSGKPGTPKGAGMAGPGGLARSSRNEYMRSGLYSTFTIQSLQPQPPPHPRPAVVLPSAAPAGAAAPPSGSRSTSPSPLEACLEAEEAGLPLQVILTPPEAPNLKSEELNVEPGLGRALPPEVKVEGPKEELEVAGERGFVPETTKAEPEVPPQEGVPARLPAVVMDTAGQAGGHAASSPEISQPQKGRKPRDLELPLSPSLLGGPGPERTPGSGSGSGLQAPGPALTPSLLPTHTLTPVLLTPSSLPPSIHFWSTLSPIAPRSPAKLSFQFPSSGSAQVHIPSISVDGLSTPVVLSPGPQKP
# In short: as §1
# GABPA = target: T3, GABPA (Homo sapiens, UniProt Q06546 1-454); conditions: protein: recombinant; tags: N-terminal GST; dsDNA, one strand shown
# T3 sequence: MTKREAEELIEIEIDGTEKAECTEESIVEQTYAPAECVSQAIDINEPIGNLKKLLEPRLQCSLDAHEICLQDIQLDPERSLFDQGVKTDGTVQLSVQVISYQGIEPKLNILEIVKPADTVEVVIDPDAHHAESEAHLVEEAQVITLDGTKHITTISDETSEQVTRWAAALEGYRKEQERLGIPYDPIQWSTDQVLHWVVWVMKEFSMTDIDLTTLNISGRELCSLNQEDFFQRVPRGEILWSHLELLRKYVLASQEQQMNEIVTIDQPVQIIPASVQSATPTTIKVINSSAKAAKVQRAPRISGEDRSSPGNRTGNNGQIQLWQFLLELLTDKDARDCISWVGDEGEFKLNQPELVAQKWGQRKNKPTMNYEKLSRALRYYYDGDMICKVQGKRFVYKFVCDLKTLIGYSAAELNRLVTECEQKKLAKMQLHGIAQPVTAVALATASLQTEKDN
# In short: as §1
# ERG = target: T4, ERG (Homo sapiens, UniProt P11308 1-479); conditions: protein: recombinant; tags: N-terminal GST; dsDNA, one strand shown
# T4 sequence: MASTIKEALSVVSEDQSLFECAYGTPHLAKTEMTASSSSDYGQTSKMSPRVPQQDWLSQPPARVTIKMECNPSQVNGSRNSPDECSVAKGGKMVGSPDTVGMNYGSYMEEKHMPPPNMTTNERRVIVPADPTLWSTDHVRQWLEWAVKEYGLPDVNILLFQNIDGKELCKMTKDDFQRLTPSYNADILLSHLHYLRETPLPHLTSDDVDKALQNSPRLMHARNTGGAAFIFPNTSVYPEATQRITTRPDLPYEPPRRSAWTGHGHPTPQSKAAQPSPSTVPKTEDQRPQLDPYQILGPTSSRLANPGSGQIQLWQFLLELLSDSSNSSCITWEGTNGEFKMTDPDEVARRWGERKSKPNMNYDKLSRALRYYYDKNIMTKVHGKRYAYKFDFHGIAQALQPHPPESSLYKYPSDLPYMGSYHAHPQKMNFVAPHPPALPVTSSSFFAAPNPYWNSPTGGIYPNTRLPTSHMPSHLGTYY
# In short: as §1
# ELF1 = ELF1 (Homo sapiens, UniProt P32519 1-619); conditions: protein: recombinant; tags: N-terminal GST; dsDNA, one strand shown
# In short: as §1
# EHF = target: T5, EHF (Homo sapiens, UniProt Q9NZC4 1-300); conditions: protein: recombinant; tags: N-terminal GST; dsDNA, one strand shown
# T5 sequence: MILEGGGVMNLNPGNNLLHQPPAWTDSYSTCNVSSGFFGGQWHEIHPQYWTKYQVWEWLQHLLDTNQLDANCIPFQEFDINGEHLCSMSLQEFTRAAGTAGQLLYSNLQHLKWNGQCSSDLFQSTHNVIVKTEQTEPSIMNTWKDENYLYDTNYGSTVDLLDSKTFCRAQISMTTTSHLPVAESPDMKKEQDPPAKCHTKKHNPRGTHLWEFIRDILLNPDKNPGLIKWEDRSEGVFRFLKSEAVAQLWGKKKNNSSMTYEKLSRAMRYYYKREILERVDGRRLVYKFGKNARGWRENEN
# In short: as §1
# SPI1 = SPI1 (Homo sapiens, UniProt P17947 1-270); conditions: protein: recombinant; tags: N-terminal GST; dsDNA, one strand shown
# In short: as §1
# SPIB = SPIB (Homo sapiens, UniProt Q01892 1-262); conditions: protein: recombinant; tags: N-terminal GST; dsDNA, one strand shown
# In short: as §1
# ELK3 = target: T6, ELK3 (Homo sapiens, UniProt P41970 1-407); conditions: protein: recombinant; tags: N-terminal GST; dsDNA, one strand shown
# T6 sequence: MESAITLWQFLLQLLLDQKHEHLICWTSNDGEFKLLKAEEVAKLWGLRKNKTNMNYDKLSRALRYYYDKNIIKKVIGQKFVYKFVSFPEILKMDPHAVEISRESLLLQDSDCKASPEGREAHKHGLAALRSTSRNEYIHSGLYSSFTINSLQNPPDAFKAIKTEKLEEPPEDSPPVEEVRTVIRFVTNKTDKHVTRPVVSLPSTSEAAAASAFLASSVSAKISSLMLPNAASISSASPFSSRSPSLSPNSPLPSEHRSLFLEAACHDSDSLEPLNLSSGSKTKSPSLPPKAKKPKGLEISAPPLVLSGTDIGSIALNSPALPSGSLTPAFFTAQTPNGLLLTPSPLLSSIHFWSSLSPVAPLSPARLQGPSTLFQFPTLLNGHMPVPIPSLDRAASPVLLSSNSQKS
# In short: as §1
# FEV = target: T7, FEV (Homo sapiens, UniProt Q99581 1-238); conditions: protein: recombinant; tags: N-terminal GST; dsDNA, one strand shown
# T7 sequence: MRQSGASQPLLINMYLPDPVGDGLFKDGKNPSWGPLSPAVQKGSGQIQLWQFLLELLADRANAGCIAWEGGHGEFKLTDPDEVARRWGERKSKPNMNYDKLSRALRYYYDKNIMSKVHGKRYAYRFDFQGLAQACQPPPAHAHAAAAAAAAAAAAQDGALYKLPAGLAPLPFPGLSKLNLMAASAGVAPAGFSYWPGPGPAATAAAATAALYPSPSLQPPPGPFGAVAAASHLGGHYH
# In short: as §1
# ETV5 = ETV5 (Homo sapiens, UniProt P41161 1-510); conditions: protein: recombinant; tags: N-terminal GST; dsDNA, one strand shown
# In short: as §1
# HSF1 = HSF1 (Homo sapiens, UniProt Q00613 1-529); conditions: protein: recombinant; tags: N-terminal GST; chain copies: 3; dsDNA, one strand shown
# In short: as §1
# SPIC = target: T8, SPIC (Homo sapiens, UniProt Q8N5J4 1-248); conditions: protein: recombinant; tags: N-terminal GST; dsDNA, one strand shown
# T8 sequence: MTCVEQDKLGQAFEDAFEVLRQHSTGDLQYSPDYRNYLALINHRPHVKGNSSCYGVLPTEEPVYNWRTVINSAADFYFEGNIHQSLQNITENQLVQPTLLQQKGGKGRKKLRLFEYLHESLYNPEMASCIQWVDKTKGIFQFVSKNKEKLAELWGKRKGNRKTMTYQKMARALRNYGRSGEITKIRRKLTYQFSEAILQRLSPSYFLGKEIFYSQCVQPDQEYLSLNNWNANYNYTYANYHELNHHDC
# In short: as §1
# ELF4 = ELF4 (Homo sapiens, UniProt Q99607 1-663); conditions: protein: recombinant; tags: N-terminal GST; dsDNA, one strand shown
# In short: as §1
# ELK4 = target: T9, ELK4 (Homo sapiens, UniProt P28324-2 1-405); conditions: protein: recombinant; tags: N-terminal GST; dsDNA, one strand shown
# T9 sequence: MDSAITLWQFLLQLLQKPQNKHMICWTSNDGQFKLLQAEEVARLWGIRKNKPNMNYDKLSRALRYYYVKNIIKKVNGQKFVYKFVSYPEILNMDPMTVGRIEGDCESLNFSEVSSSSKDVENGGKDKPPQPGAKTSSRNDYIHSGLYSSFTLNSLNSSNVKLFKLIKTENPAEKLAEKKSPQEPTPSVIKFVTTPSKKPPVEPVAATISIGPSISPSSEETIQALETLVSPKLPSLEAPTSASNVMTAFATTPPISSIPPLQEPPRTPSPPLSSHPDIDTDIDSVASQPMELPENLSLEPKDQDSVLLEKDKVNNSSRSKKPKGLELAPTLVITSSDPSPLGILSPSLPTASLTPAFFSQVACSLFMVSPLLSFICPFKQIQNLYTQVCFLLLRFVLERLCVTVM
# In short: as §1
# ETV2 = target: T10, ETV2 (Homo sapiens, UniProt O00321 1-342); conditions: protein: recombinant; tags: N-terminal GST; dsDNA, one strand shown
# T10 sequence: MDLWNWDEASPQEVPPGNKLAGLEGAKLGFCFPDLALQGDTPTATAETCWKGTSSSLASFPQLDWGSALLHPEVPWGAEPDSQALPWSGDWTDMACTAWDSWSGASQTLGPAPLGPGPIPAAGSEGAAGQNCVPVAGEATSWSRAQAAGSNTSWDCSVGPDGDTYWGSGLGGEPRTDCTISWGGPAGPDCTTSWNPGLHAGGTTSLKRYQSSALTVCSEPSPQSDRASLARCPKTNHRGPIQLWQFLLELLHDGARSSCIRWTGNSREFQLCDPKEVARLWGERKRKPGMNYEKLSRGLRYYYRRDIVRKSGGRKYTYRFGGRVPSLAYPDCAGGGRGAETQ
# In short: as §1
# ELF3 = target: T11, ELF3 (Homo sapiens, UniProt P78545 1-371); conditions: protein: recombinant; tags: N-terminal GST; dsDNA, one strand shown
# T11 sequence: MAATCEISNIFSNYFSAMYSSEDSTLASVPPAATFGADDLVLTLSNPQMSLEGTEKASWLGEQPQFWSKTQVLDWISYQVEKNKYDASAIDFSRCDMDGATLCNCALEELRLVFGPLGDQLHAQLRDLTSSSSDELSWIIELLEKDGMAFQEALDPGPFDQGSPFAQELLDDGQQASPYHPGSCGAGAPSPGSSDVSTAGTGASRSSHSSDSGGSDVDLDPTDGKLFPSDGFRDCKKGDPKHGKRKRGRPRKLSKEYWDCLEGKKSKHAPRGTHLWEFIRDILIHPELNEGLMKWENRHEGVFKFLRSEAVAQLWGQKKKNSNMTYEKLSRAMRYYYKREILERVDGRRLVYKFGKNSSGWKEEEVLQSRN
# In short: as §1
# CRX = CRX (Homo sapiens, UniProt O43186 1-299); conditions: protein: recombinant; tags: N-terminal GST; dsDNA, one strand shown
# In short: as §1
# ETV1 = ETV1 (Homo sapiens, UniProt P50549 1-477); conditions: protein: recombinant; tags: N-terminal GST; dsDNA, one strand shown
# In short: as §1
# Chain of HSF1 (Q00613 whole entry): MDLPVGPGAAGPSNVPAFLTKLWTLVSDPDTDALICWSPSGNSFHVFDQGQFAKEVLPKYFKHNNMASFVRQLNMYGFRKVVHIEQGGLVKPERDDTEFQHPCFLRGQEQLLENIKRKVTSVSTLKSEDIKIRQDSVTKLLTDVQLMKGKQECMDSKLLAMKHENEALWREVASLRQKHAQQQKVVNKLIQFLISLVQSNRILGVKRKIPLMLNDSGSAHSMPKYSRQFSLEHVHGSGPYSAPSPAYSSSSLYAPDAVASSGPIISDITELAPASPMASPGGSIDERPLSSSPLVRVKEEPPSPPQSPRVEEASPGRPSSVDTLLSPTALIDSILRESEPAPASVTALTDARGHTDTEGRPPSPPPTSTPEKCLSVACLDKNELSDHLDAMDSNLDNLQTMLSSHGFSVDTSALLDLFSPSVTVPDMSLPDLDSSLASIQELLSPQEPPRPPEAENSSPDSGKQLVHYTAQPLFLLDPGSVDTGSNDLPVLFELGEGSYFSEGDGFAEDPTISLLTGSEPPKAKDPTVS
# Chain of ETV5 (P41161 whole entry): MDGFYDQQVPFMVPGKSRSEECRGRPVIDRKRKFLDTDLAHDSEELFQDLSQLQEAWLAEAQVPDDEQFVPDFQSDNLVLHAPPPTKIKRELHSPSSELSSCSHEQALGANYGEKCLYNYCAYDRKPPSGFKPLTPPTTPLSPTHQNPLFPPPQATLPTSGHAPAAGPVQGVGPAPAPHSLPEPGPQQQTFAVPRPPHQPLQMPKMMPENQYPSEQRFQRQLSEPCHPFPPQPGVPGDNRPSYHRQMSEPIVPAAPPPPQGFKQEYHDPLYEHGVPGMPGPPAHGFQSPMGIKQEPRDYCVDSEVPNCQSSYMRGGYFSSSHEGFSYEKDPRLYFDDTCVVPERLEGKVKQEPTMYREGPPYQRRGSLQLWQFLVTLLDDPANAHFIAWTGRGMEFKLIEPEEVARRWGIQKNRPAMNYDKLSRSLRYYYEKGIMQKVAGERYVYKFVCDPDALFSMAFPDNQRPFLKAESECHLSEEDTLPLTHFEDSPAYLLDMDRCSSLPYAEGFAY
# Chain of SPIB (Q01892 whole entry): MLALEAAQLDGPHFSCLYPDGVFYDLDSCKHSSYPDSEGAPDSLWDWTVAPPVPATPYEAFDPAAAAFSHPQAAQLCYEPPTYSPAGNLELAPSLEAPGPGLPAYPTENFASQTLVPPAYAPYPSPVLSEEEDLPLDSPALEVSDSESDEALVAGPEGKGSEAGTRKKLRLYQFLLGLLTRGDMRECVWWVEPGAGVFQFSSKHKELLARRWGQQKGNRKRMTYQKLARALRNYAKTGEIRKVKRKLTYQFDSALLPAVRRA
# Chain of CRX (O43186 whole entry): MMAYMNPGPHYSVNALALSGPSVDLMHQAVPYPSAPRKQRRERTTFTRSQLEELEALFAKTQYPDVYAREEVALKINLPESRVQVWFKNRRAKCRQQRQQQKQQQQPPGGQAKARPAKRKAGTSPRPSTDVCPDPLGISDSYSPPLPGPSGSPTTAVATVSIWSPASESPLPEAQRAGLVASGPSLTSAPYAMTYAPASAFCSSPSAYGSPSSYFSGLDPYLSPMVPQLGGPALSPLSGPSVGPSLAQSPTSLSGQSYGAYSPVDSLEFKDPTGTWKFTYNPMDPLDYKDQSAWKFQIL
# Chain of ELF4 (Q99607 whole entry): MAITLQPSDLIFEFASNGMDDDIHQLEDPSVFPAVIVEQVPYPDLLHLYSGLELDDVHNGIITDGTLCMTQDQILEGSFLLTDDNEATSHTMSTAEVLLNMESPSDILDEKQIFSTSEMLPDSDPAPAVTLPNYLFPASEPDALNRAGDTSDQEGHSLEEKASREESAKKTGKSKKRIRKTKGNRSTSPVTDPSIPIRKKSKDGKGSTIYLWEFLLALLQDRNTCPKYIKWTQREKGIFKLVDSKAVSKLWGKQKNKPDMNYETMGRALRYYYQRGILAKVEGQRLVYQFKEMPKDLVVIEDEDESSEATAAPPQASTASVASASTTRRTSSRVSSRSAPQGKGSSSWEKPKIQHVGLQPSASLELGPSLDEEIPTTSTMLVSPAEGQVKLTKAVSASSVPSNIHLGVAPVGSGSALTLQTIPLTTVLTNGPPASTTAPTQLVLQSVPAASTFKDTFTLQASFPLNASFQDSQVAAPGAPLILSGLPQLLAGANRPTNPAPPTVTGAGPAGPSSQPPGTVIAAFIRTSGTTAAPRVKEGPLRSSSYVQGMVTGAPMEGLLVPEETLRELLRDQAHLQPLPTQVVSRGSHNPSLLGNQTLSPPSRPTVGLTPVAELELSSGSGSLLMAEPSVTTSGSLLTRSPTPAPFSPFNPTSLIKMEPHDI
# Chain of ELF1 (P32519 whole entry): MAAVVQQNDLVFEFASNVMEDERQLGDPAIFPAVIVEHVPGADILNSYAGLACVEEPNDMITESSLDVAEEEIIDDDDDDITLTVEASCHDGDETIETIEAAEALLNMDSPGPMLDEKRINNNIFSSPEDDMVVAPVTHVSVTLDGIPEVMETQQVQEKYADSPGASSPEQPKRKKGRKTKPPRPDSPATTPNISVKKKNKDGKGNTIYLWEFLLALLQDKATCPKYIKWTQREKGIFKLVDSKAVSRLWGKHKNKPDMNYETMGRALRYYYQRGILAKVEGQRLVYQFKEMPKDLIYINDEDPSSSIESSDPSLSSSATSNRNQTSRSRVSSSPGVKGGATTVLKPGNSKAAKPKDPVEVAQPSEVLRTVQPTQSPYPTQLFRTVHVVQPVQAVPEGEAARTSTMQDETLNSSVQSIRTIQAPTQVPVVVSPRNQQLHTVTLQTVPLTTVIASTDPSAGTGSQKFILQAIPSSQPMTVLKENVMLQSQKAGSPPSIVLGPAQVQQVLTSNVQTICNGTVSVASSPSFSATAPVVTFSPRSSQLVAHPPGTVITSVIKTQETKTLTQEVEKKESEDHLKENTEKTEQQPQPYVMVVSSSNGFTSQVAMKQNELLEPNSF
# Chain of ETV1 (P50549 whole entry): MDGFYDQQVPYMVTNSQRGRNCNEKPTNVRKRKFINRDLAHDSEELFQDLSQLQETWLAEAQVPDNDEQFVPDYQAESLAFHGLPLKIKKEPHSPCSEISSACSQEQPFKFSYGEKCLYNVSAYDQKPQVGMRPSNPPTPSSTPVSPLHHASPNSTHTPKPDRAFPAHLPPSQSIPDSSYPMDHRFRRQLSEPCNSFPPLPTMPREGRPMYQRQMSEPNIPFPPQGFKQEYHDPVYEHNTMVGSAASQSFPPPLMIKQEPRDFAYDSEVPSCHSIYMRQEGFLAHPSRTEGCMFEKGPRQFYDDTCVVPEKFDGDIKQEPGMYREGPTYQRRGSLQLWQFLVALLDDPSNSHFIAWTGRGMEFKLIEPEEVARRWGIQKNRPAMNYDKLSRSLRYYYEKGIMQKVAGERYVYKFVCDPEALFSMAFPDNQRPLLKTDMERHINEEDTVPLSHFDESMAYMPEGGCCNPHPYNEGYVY
sequence,measurement,setting,value
CATCTT,binding signal,FLI1,"1.18 fold enrichment (6-mer frequency, TF over GST control)"
same,binding signal,ELK1,"1.27 fold enrichment (6-mer frequency, TF over GST control)"
same,binding signal,GABPA,"1.17 fold enrichment (6-mer frequency, TF over GST control)"
same,binding signal,ERG,"1.27 fold enrichment (6-mer frequency, TF over GST control)"
same,binding signal,ELF1,"1.25 fold enrichment (6-mer frequency, TF over GST control)"
same,binding signal,EHF,"1.2 fold enrichment (6-mer frequency, TF over GST control)"
same,binding signal,SPI1,"1.21 fold enrichment (6-mer frequency, TF over GST control)"
same,binding signal,SPIB,"1.21 fold enrichment (6-mer frequency, TF over GST control)"
same,binding signal,ELK3,"1.29 fold enrichment (6-mer frequency, TF over GST control)"
same,binding signal,FEV,"1.16 fold enrichment (6-mer frequency, TF over GST control)"
same,binding signal,ETV5,"1.21 fold enrichment (6-mer frequency, TF over GST control)"
same,binding signal,HSF1,"1.17 fold enrichment (6-mer frequency, TF over GST control)"
same,binding signal,SPIC,"1.11 fold enrichment (6-mer frequency, TF over GST control)"
same,binding signal,ELF4,"1.12 fold enrichment (6-mer frequency, TF over GST control)"
same,binding signal,ELK4,"1.31 fold enrichment (6-mer frequency, TF over GST control)"
same,binding signal,ETV2,"1.29 fold enrichment (6-mer frequency, TF over GST control)"
same,binding signal,ELF3,"1.23 fold enrichment (6-mer frequency, TF over GST control)"
same,binding signal,CRX,"1.33 fold enrichment (6-mer frequency, TF over GST control)"
same,binding signal,ETV1,"1.24 fold enrichment (6-mer frequency, TF over GST control)"
